Results filed as inconclusive are left out. Values without a mark were called inactive. The source made the active and inactive calls. Calls follow the shape of the dose curve; as a rule, active = well fitted inhibition curve with a large enough effect; inconclusive = small, poorly fitted or top-dose-only effect; inactive = flat fitted curve, though single readings scatter.
Tests used:
CRL-7250 = normal cell line; experiment: Cytotoxic Profiling of Annotated Libraries Using Quantitative High-Throughput Screening (AID 1296008); settings: Five cell lines viability, CellTiter-Glo ATP luminescence, 48-72 h; max response: stronger effect = lower value; as to max response: % is scaled to controls: 0 for no effect and ±100 for the full control effect
How it was run: (§1)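 Cells exposed to compounds for 48 or 72 hr at 37 degrees Celsius. Viability read as ATP-coupled luminescence with CellTiter-Glo after 10 min at room temperature.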

HaCat [1] = experiment: as above; settings: Five cell lines viability, CellTiter-Glo ATP luminescence, 48-72 h; max response: stronger effect = lower value
How it was run: as §1

KB-3-1 = experiment: as above; settings: Five cell lines viability, CellTiter-Glo ATP luminescence, 48-72 h; max response: stronger effect = lower value
How it was run: as §1

HACAT [2] = experiment: qHTS assay to identify novel small-molecules to repurpose for Merkel cell carcinoma treatment (AID 1296009); settings: MCC and control cell lines, CellTiter-Glo viability, 72 h; at 44.8 µM (top of the series) unless noted
How it was run: (§2)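 CellTiter-Glo luminescence after 72 hr compound exposure at 37 degree celsius gave cell viability. Libraries NPC and MIPE were run as 8- and 11-point dose responses; RLUs normalized to DMSO (negative) and no-cell (cytotoxicity) controls.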

NIH3T3 = experiment: Cytotoxic Profiling of Annotated Libraries Using Quantitative High-Throughput Screening (AID 1296008); settings: Five cell lines viability, CellTiter-Glo ATP luminescence, 48-72 h; max response: stronger effect = lower value; as to max response: % is scaled to controls: 0 for no effect and ±100 for the full control effect
How it was run: as §1

MCC-26 = experiment: qHTS assay to identify novel small-molecules to repurpose for Merkel cell carcinoma treatment (AID 1296009); settings: MCC and control cell lines, CellTiter-Glo viability, 72 h
How it was run: as §2

MKL-2 = experiment: as above; settings: MCC and control cell lines, CellTiter-Glo viability, 72 h
How it was run: as §2
Also: nearly all actives have a fitted effect of over 60% in size.
Potency is read from the fitted curve at half-maximal effect.

## COc1ccc2nccc(C(=O)CC[C@@H]3CCN(CC#Cc4cc(F)cc(F)c4F)C[C@@H]3C(=O)O)c2c1
CRL-7250
  max response: -3.43%
HaCat [1]
  outcome: inactive
KB-3-1
  max response: 5.2%
HACAT [2]
  outcome: inactive

## CCCn1cc2c(nc(NC(=O)Nc3ccc(OC)cc3)n3nc(-c4ccco4)nc23)n1
CRL-7250
  max response: 4.71%
HaCat [1]
  outcome: inactive
KB-3-1
  max response: 9%
NIH3T3
  outcome: inactive
HACAT [2]
  outcome: inactive

## CN[C@H]1CC[C@@H](c2ccc(Cl)c(Cl)c2)c2ccccc21
CRL-7250
  Potency: 3760 nM (active)
HaCat [1]
  Potency: 15000 nM (active)
KB-3-1
  max response: -11.2%
NIH3T3
  Potency: 11900 nM (active)
MCC-26
  Potency: 26600 nM (active)
MKL-2
  Potency: 8410 nM (active)

## CC(=O)OC1CC(C)(C(=O)O)CC2C3=CC(=O)C4C5(C)CCC(OC6OC(C(=O)O)C(O)C(O)C6OC6OC(C(=O)O)C(O)C(O)C6O)C(C)(C)C5CCC4(C)C3(C)CCC12C (stereo not drawn)
CRL-7250
  max response: -2.54%
HaCat [1]
  outcome: inactive
KB-3-1
  max response: 3.1%
NIH3T3
  max response: 1.8%
HACAT [2]
  outcome: inactive [at 9.27 µM]

## Cc1cc(CS(=O)(=O)c2ccccc2)cc(OCc2ccc(CN3CCCC3CO)cc2)c1 (stereo not drawn)
CRL-7250
  max response: 4.21%
HaCat [1]
  outcome: inactive
KB-3-1
  max response: -16.6%
HACAT [2]
  outcome: inactive

## CCOc1nc(NC(=O)Cc2cc(OC)ccc2OC)cc(N)c1C#N
CRL-7250
  max response: -9.74%
HaCat [1]
  outcome: inactive
KB-3-1
  max response: 7.15%
HACAT [2]
  outcome: inactive

## O=C(OC1CN2CCC1CC2)N1CCc2ccccc2C1c1ccccc1 (stereo not drawn)
CRL-7250
  max response: 0.185%
HaCat [1]
  outcome: inactive
KB-3-1
  max response: -9.02%
HACAT [2]
  outcome: inactive

## C=C(C(=O)OC)[C@@H]1CC=C2C=CC(=O)[C@H](C)[C@@]2(C)C1
CRL-7250
  max response: 4.23%
HaCat [1]
  outcome: inactive
KB-3-1
  max response: -5.91%
NIH3T3
  outcome: inactive
HACAT [2]
  outcome: inactive

## C=C1C(=O)O[C@@H]2/C=C(\C)CC/C=C(/C=O)[C@H](OC)[C@@H](OC(=O)C(C)C)[C@@H]12
CRL-7250
  max response: 2.09%
HaCat [1]
  outcome: inactive
KB-3-1
  outcome: inactive
HACAT [2]
  outcome: inactive

## CCC(C)CNCC(=O)N1CCC2SC=CC2C1COc1cccc(C)c1 (stereo not drawn)
CRL-7250
  max response: -4.73%
HaCat [1]
  max response: 3.39%
NIH3T3
  max response: -20.9%

## COCCCNC(=O)c1ccc(Cn2c(=O)c3ccccc3n(Cc3ccc(C(C)C)cc3)c2=O)cc1
CRL-7250
  max response: -3.32%
HaCat [1]
  max response: 1.44%
NIH3T3
  max response: 4.09%

## NC(N)=NC(=O)c1cnn(-c2cccc3ncccc23)c1C1CC1
CRL-7250
  max response: -23.8%
HaCat [1]
  max response: -2.12%
NIH3T3
  max response: -11.3%

## NC(=O)CCCSc1nc(N)nc(-c2c(Cl)cc3c4c(cccc24)COC3)n1
CRL-7250
  Potency: 1460 nM (active)
HaCat [1]
  Potency: 291 nM (active)
NIH3T3
  Potency: 731 nM (active)

## CC(F)(F)CN1CCOc2c(nn(-c3ccccc3Cl)c2-c2ccc(Cl)cc2)C1=O
CRL-7250
  outcome: inactive
HaCat [1]
  max response: -16.2%
NIH3T3
  max response: -14.8%

## CC(=O)NC(C)c1cnc(-c2cnc(Oc3ccc(OC(C)C)cc3)s2)s1 (stereo not drawn)
CRL-7250
  max response: -17.1%
HaCat [1]
  max response: 2.34%
NIH3T3
  max response: 0.946%

## COc1cccc(-c2cc(F)ccc2C2Cc3nc(N)nc(C)c3C(=O)N2)n1 (stereo not drawn)
CRL-7250
  Potency: 146 nM (active)
HaCat [1]
  Potency: 46.1 nM (active)
NIH3T3
  Potency: 58 nM (active)

## CC1(C)CC[C@]2(C(=O)O)CC[C@]3(C)C(=CCC4[C@@]5(C)C[C@@H](O)[C@H](O)[C@@](C)(CO)C5CC[C@]43C)[C@@H]2[C@@H]1O (stereo partly drawn)
CRL-7250
  max response: 2.24%
HaCat [1]
  max response: -17.5%
NIH3T3
  max response: 4.68%

## CC(C)S(=O)(=O)c1ccc2nccc(Nc3ccc4scnc4c3)c2c1
CRL-7250
  max response: -19%
HaCat [1]
  outcome: inactive
KB-3-1
  outcome: inactive
HACAT [2]
  outcome: inactive

## COc1ccc(S(=O)(=O)Nc2c(C)cc(C)cc2C)cc1
CRL-7250
  outcome: inactive
HaCat [1]
  max response: -0.296%
NIH3T3
  max response: 0.769%

## O=C(NCCCN1CCOCC1)c1cnn2c(-c3ccccc3)cc(-c3ccccc3)nc12
CRL-7250
  max response: -7.62%
HaCat [1]
  max response: -15.4%
NIH3T3
  max response: -12.1%

## CCOc1cccc(NC(=O)c2ccc(N3CCCC3)c(C(F)(F)F)c2)c1
CRL-7250
  max response: -10.4%
HaCat [1]
  outcome: inactive
KB-3-1
  max response: -0.259%
HACAT [2]
  outcome: inactive

## C=C1C(=O)OC2/C=C(\C)CC/C=C(\C=O)C(OC)C(OC(=O)C(C)CC)C12 (stereo not drawn)
CRL-7250
  max response: -23.9%
HaCat [1]
  outcome: inactive
KB-3-1
  max response: -2.57%
HACAT [2]
  outcome: inactive

## CNC(=O)c1cc(Oc2ccc(NC(=O)c3cccc(C(F)(F)F)c3)cc2)ccn1
CRL-7250
  max response: -16.9%
HaCat [1]
  max response: -5.26%
NIH3T3
  max response: -24.9%

## COc1ccc(C(=O)O[C@H]2C=COC=C3C=C4C(=O)N(C)C(=S)C(=O)N4[C@@H]32)cc1Oc1cc(C=O)ccc1O
CRL-7250
  max response: -5.08%
HaCat [1]
  outcome: inactive
KB-3-1
  outcome: inactive
HACAT [2]
  outcome: inactive [at 17.4 µM]

## C/C(=C/C=C\C=C\Cc1cnco1)[C@@H](O)C(C)(C)C(N)=O
CRL-7250
  max response: 0.0485%
HaCat [1]
  max response: -5.26%
NIH3T3
  max response: -15.3%
